Test results reported in the supplement of paper PMC4840960.

The molecules below were run on E18 rat cortical neuron-glia co-culture (assay: fiber score / MBP score (myelination specific beyond OL differentiation) (ratio); higher = more myelination-specific MBP alignment). Settings: 1 µM; treatment time: 8 days (DIV5-DIV13).
Outline: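 Library compounds were applied at 1 or 5 µM in myelination medium, DIV5 to DIV13, to primary E18 rat cortical co-cultures grown at 20,000 cells/well in 96-well plates. After 4 % paraformaldehyde fixation and MBP/Olig2/DAPI immunostaining, four 10X fields per well in duplicate wells were scored. Each value is continuous MBP fiber length per Olig2+ nucleus divided by thresholded MBP area × intensity per Olig2+ nucleus.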

| Compound | fiber score / MBP score |
| --- | --- |
| CCCc1cc(=O)[nH]c(=S)[nH]1 [Propylthiouracil] | 0.95 |
| CC[C@@H](CO)NCCN[C@@H](CC)CO [Ethambutol] | 0.781 |
| COC(=O)C1=C(C)NC(C)=C(C(=O)OC)C1c1ccccc1[N+](=O)[O-] [Nifedipine] | 0.768 |
| Cn1cnc([N+](=O)[O-])c1Sc1ncnc2[nH]cnc12 [Azathioprine] | 0.762 |
| CC(C(O)c1ccc(O)cc1)N1CCC(Cc2ccccc2)CC1 (stereo not given) [Ifenprodil] | 0.348 |
| CC1=C(C(=O)O)N2C(=O)[C@@H](NC(=O)[C@H](N)c3ccccc3)[C@H]2SC1 [Cephalexin] | 0.963 |
| Clc1ccc2nsnc2c1NC1=NCCN1 [Tizanidine] | 0.796 |
| Cc1cccc(C)c1OCC(C)N (stereo not given) [Mexiletine] | 0.887 |
| CCN1CCCC1CNC(=O)c1cc(S(N)(=O)=O)ccc1OC (stereo not given) [Sulpiride] | 0.858 |
| Nc1ccc(O)c(C(=O)O)c1 [Mesalamine] | 0.748 |
| C[C@H]1c2cccc(O)c2C(=O)C2=C(O)[C@]3(O)C(=O)C(C(N)=O)=C(O)[C@@H](N(C)C)[C@@H]3[C@@H](O)[C@@H]21 [Doxycycline] | 0.798 |
| Cc1ccc(S(=O)(=O)NC(=O)NN2CCCCCC2)cc1 [Tolazamide] | 0.701 |
| CCC1=C(C)CN(C(=O)NCCc2ccc(S(=O)(=O)NC(=O)N[C@H]3CC[C@H](C)CC3)cc2)C1=O [Glimepiride] | 1.06 |
| O=C(O)c1cc(/N=N/c2ccc(S(=O)(=O)Nc3ccccn3)cc2)ccc1O [Sulfasalazine] | 0.823 |
| CN1CCC(=C2c3ccccc3CC(=O)c3sccc32)CC1 [Ketotifen] | 1.03 |
| CC1(C)O[C@@H]2C[C@H]3[C@@H]4CCC5=CC(=O)C=C[C@]5(C)[C@@]4(F)[C@@H](O)C[C@]3(C)[C@]2(C(=O)CO)O1 [Triamcinolone Acetonide] | 1.37 |
| Cc1c(O)c(=O)ccn1C [Deferiprone] | 0.908 |
| COc1cc(Cc2cnc(N)nc2N)cc(OC)c1OC [Trimethoprim] | 0.828 |
| CC(=O)OCC(=O)[C@@]1(O)CC[C@H]2[C@@H]3CCC4=CC(=O)C=C[C@]4(C)[C@H]3[C@@H](O)C[C@@]21C [Prednisolone acetate] | 0.826 |
| Cn1c(=O)c2nc[nH]c2n(C)c1=O [Theophylline] | 0.93 |
| CCCc1nc2c(C)cc(-c3nc4ccccc4n3C)cc2n1Cc1ccc(-c2ccccc2C(=O)O)cc1 [Telmisartan] | 0.729 |
| CCC(C)n1ncn(-c2ccc(N3CCN(c4ccc(OCC5COC(Cn6cncn6)(c6ccc(Cl)cc6Cl)O5)cc4)CC3)cc2)c1=O (stereo not given) [Itraconazole] | 1.21 |
| CNC[C@H](O)c1ccc(O)c(O)c1 [Epinephrine] | 0.884 |
| COc1cc(N)c(Cl)cc1C(=O)NC1CCN(CCCOc2ccc(F)cc2)CC1OC (stereo not given) [Cisapride] | 0.935 |
| NC(=O)c1cnccn1 [Pyrazinamide] | 0.64 |
